PubChem BioAssay (Tox21)
Where “and” joins values, the source holds several entries; their conditions need not be identical. Equal values may be shown once. Inconclusive results are not listed. A call without a number means that no potency is given here. Where a structure was tested more than once in an assay, its records may differ in their call. Calls of active or inactive are those of the source. Unless noted, calls follow the shape of the dose curve; as a rule, active = well fitted curve in the direction sought with a large enough effect in the repeat runs; inconclusive = weak or mixed curves; inactive = no such curve, though single readings can be large; an effect the other way counts as inactive or inconclusive.

Experiments:
[1] = target: Thyrotropin-releasing hormone receptor (Homo sapiens) (UniProt P34981); test: qHTS assay to identify small molecule agonists of the thyrotropin-releasing hormone receptor (TRHR) signaling pathway (AID 1346891; calls by dose curve; also: potency is read from the fitted curve at half-maximal effect;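 as to activation: HEK293 cells expressing TRHR with calcium dye readout; series mostly up to about 58 µM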)
In short: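 HEK293/TRHR cells, 1500 per well, 18 h 37 °C; Ca dye 2 h 37 °C; pin-tool compound addition (agonist mode); kinetic fluorescence 3 min, 1 s reads; 15 concentrations, triplicate.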

[2] = Human pregnane X receptor (PXR) small molecule agonists, qHTS cell viability counter screen (AID 1346977); also: nearly all actives have a fitted effect of over 50% in size; also: potency is read from the fitted curve at half-maximal effect
In short: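 Fluorescence read-out (CellTiter-Fluor) of viability in PXR-Luc HepG2 cells, multiplexed with the luciferase agonist read. Compounds in DMSO added after 5hr plating; 24hr total exposure at 37C, 5% CO2.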

[3] = Caspase-3/7 induction in HepG2 cells by small molecules, qHTS assay (AID 1346978); also: nearly all actives have a fitted effect of over 15% in size; also: potency is read from the fitted curve at half-maximal effect
In short: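 Wild-type HepG2 cells, 2,000/well, settled 5 hr at 37 C and 5% CO2, then compound-treated for 17 hr; caspase-3/7 activity read by luminescent Caspase-Glo 3/7 after 30 min at room temperature.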

[4] = Caspase-3/7 induction in CHO-K1 cells by small molecules, qHTS assay (AID 1346980); also: nearly all actives have a fitted effect of over 15% in size
In short: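 Wild-type CHO-K1 cells exposed to compounds for 17hr at 37 C, 5% CO2. Caspase-3/7 activity then measured by Caspase-Glo 3/7 luminescence after 30min at room temperature.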

[5] = Caspase-3/7 induction in HepG2 cells by small molecules, qHTS cell viability counter screen (AID 1346981); also: nearly all actives have a fitted effect of over 30% in size; also: potency is read from the fitted curve at half-maximal effect
In short: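 After a 5-hr attachment period at 37 C and 5% CO2, wild-type HepG2 cells received compounds in DMSO. Sixteen hours later CellTiter-Fluor was dispensed and the fluorescent signal quantified after a further hour.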

[6] = target: Nuclear receptor subfamily 1 group I member 2 (Homo sapiens) (UniProt O75469); test: Human pregnane X receptor (PXR) small molecule agonists, qHTS assay (AID 1346982); also: nearly all actives have a fitted effect of over 35% in size; also: potency is read from the fitted curve at half-maximal effect
In short: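 Tox21 qHTS; PXR-Luc HepG2; compounds pinned from DMSO; 24 hr, 37 C; ONE-Glo luciferase detection, 30 min room temperature.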

[7] = Caspase-3/7 induction in CHO-K1 cells by small molecules, qHTS cell viability counter screen (AID 1346979); also: nearly all actives have a fitted effect of over 35% in size; also: potency is read from the fitted curve at half-maximal effect
In short: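 CHO-K1 wt, 1,500 cells/well; 5hr pre-incubation 37C/5% CO2; compound pin transfer (DMSO); 16hr exposure; CellTiter-Fluor added, 1hr, fluorescence read.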

[8] = target: Nuclear receptor subfamily 1 group I member 2 (Rattus norvegicus) (UniProt Q9R1A7); test: Rat pregnane X receptor (rPXR) activation by small molecules, qHTS assay (AID 1346983); settings: rPXR luciferase reporter cells, One-Glo luminescence, 24 h; max activation: stronger effect = higher value; also: nearly all actives have a fitted effect of over 20% in size; also: potency is read from the fitted curve at half-maximal effect
In short: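 Cell-based rPXR activation assay: rPXR cells, 2,000 per well, rested 5hr at 37 C, then exposed to compounds in DMSO for 24 hr at 37 C. Luciferase activity read by One-Glo luminescence after 30 min at room temperature.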

[9] = target: Nuclear receptor subfamily 1 group I member 2 (Homo sapiens) (UniProt O75469); test: CYP3A4 induction through human pregnane X receptor (PXR) by small molecules, qHTS assay (AID 1346984); also: nearly all actives have a fitted effect of over 40% in size; also: potency is read from the fitted curve at half-maximal effect
In short: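 Cells (DPX-2; HepG2 with PXR element plus CYP3A4-promoter luciferase) settled 5hr, then were treated 24hr at 37C. A 3hr, 3uM-final Luciferin-IPA step preceded luminescence measurement with One-Glo.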

[10] = target: Nuclear receptor subfamily 1 group I member 2 (Homo sapiens) (UniProt O75469); test: Human pregnane X receptor (PXR) activation by small molecules, qHTS assay (AID 1346985); also: nearly all actives have a fitted effect of over 40% in size; also: potency is read from the fitted curve at half-maximal effect
In short: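 DPX-2 cells (HepG2 co-transfected with a PXR response element and a CYP3A4-promoter luciferase construct) were seeded at 2,000 per well, rested 5 hr at 37C, then exposed to DMSO-dissolved compounds for 24 hr. Activation was read as luciferase luminescence.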

Nuclear receptor subfamily 1 group I member 2 (Rattus norvegicus), sequence (Q9R1A7 whole entry, looked up): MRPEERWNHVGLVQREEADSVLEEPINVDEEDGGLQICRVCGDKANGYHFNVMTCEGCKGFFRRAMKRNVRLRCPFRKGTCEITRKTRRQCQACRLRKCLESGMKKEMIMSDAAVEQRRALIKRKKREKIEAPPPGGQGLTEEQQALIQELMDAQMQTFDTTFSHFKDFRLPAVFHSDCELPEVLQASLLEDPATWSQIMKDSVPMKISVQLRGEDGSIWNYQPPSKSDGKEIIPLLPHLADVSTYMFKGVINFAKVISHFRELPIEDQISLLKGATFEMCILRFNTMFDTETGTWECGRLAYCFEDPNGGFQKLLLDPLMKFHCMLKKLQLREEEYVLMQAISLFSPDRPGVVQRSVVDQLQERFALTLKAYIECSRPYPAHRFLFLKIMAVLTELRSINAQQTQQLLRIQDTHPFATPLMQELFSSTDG
Thyrotropin-releasing hormone receptor (Homo sapiens), sequence (P34981 whole entry, looked up): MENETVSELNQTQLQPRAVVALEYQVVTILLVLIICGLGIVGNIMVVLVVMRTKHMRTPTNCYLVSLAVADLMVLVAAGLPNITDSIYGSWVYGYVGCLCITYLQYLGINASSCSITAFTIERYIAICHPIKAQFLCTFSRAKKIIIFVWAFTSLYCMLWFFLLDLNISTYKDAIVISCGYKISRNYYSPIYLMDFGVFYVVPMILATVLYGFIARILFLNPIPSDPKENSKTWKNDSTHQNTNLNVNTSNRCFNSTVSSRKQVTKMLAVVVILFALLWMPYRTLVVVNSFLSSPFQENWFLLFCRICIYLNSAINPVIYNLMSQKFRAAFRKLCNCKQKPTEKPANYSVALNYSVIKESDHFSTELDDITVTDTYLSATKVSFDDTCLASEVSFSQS
Nuclear receptor subfamily 1 group I member 2 (Homo sapiens), sequence (O75469 whole entry, looked up): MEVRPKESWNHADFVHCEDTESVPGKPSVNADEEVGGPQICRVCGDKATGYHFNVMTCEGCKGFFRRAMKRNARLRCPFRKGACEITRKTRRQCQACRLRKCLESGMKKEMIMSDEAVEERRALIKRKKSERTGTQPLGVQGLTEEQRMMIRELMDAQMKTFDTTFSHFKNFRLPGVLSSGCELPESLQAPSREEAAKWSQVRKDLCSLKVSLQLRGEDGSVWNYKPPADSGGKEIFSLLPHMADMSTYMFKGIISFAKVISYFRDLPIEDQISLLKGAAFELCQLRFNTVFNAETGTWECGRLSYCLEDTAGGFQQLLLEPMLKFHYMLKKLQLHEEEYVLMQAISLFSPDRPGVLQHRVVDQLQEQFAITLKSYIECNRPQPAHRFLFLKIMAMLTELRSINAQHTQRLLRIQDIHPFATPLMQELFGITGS

Structure (SMILES)	Potency [1]	Potency [2]	Potency [3]	Potency [4]	Potency [5]	Potency [6]	Potency [7]	max activation [8]	Potency [9]	Potency [10]	Potency [8]
OCCO	inactive	inactive	inactive	inactive	inactive	inactive					
CCCCC(CC)COP(=O)(OCC(CC)CCCC)OCC(CC)CCCC (stereo not drawn)	inactive		inactive	inactive	inactive	inactive and 4.86 µM (active)					
O=C1OC2(c3cc(Br)c(O)c(Br)c3Oc3c2cc(Br)c(O)c3Br)c2c(Cl)c(Cl)c(Cl)c(Cl)c21	15.5 µM (active) and 23.6 µM (active)		inactive	inactive	9.7 µM (active) and 16.6 µM (active)	inactive	6.87 µM (active) and 14.8 µM (active)				
CC(C)(C)NC(=O)[C@H]1CC[C@H]2[C@@H]3CC[C@H]4NC(=O)C=C[C@]4(C)[C@H]3CC[C@]12C	inactive		inactive	inactive	inactive	48.6 µM (active)	inactive	-2.95% (inactive)	inactive	inactive	
Cn1cnc([N+](=O)[O-])c1Sc1ncnc2nc[nH]c12	inactive		inactive	inactive	48.2 µM (active)	inactive	51.1 µM (active)				
CCCCNS(=O)(=O)c1ccccc1	inactive		inactive	inactive	inactive		inactive				
CCOCCOCCO	inactive	inactive	inactive	inactive	inactive	inactive					
CC(=O)Oc1ccccc1C(=O)Nc1ncc([N+](=O)[O-])s1	inactive		inactive	inactive	15.7 µM (active) and 21.1 µM (active)	11.1 µM (active) and 2.11 µM (active)	12.4 µM (active) and 18.8 µM (active)	-18.4% (inactive)	inactive	inactive	
C[Si](C)(C)O[Si](C)(C)C	inactive		inactive	inactive	inactive	68.2 µM (active) and inactive	inactive	-1.76% (inactive)	inactive	inactive	
CN(C)CCC=C1c2ccccc2CCc2ccccc21	inactive		68.6 µM (active) and inactive	inactive	inactive	19.3 µM (active) and inactive	61.1 µM (active)				
CNCCCC12CCC(c3ccccc31)c1ccccc12	inactive		27.3 µM (active)	inactive	61.1 µM (active)		61.1 µM (active) and inactive				
O=C(c1ccccc1)c1ccc(O)cc1O	inactive		inactive	inactive	inactive	62.3 µM (active) and 61.1 µM (active)					
C#C[C@]1(O)CC[C@H]2[C@@H]3CCc4cc(OC)ccc4[C@H]3CC[C@@]21C	inactive	inactive	inactive	inactive	inactive	21.7 µM (active) and 18.8 µM (active)		4.03% (inactive)	inactive		
O=C(/C=C/C=C/c1ccc2c(c1)OCO2)N1CCCCC1	inactive	inactive	inactive	inactive	inactive	10.9 µM (active)					
COC(=O)C1=C(C)NC(C)=C(C(=O)OCCN(C)Cc2ccccc2)C1c1cccc([N+](=O)[O-])c1 (stereo not drawn)	inactive		inactive	inactive	48.3 µM (active) and 26.6 µM (active)						
c1ccc2c(c1)c1cccc3ccc4cccc2c4c31	inactive		inactive	inactive	inactive	inactive	inactive				
CC(C)=CCCC(C)CCO (stereo not drawn)	inactive		inactive	inactive	inactive	inactive	inactive				
CCCCC/C=C/C=C/C=O	inactive		inactive	inactive	inactive	inactive and 61.1 µM (active)					
CC(C(=O)O)c1cccc(C(=O)c2ccccc2)c1 (stereo not drawn)	inactive		inactive	inactive	inactive		inactive				
CCCc1c(OCCCCc2nn[nH]n2)ccc(C(C)=O)c1O	inactive		inactive	inactive	inactive	61.1 µM (active) and inactive	inactive				
Nc1ccc(Nc2ccccc2)cc1	inactive	30.3 µM (active) and 39.8 µM (active) and 30.6 µM (active)	inactive	inactive	42.8 µM (active) and 34.4 µM (active) and 48.6 µM (active)	24.1 µM (active) and 19.3 µM (active) and 34.4 µM (active)					
O=c1oc(=O)c2cc3c(=O)oc(=O)c3cc12	inactive		inactive	inactive	inactive		inactive				
Cc1ccc(C(=O)c2cc(O)c(O)c([N+](=O)[O-])c2)cc1	inactive		inactive	inactive	43.3 µM (active)		43.3 µM (active)				
OC[C@H]1O[C@@H]2O[C@H]3[C@H](O)[C@@H](O)[C@@H](O[C@H]4[C@H](O)[C@@H](O)[C@@H](O[C@H]5[C@H](O)[C@@H](O)[C@@H](O[C@H]6[C@H](O)[C@@H](O)[C@@H](O[C@H]7[C@H](O)[C@@H](O)[C@@H](O[C@H]8[C@H](O)[C@@H](O)[C@@H](O[C@H]1[C@H](O)[C@H]2O)O[C@@H]8CO)O[C@@H]7CO)O[C@@H]6CO)O[C@@H]5CO)O[C@@H]4CO)O[C@@H]3CO	inactive	inactive	inactive	inactive	inactive	inactive		-2.34% (inactive)	inactive	inactive	
CCCCOCCOCCOCCO	inactive	inactive	inactive	inactive	inactive	inactive					
c1cc(N(CC2CO2)CC2CO2)ccc1OCC1CO1 (stereo not drawn)	inactive	61.1 µM (active)		inactive	54.5 µM (active) and 27.3 µM (active)	48.6 µM (active) and 24.3 µM (active)					
COC(=O)c1ccccc1	inactive		inactive	inactive	inactive	inactive	inactive				

Structure (SMILES)	Potency [1]	Potency [2]	Potency [3]	Potency [4]	Potency [5]	Potency [6]	Potency [7]	max activation [8]	Potency [9]	Potency [10]	Potency [8]
c1ccc2sc(SSN3CCOCC3)nc2c1	inactive		inactive	inactive	inactive	61 µM (active) and 68.6 µM (active)					
COC(=O)Nc1nc2ccc(S(=O)c3ccccc3)cc2[nH]1 (stereo not drawn)	inactive		inactive	inactive	inactive	68.5 µM (active) and 8.41 µM (active)					
c1ccncc1	inactive		inactive	inactive	inactive	inactive					
O=C(O)c1ccccc1Nc1cccc(C(F)(F)F)c1	inactive	inactive	inactive	inactive	inactive	30.6 µM (active) and inactive					
CC1=CCC(C(C)(C)O)CC1 (stereo not drawn)	inactive	inactive	inactive	inactive	inactive	54.8 µM (active) and inactive		-1.16% (inactive)	inactive	inactive	
C[C@]12CCC(=O)C=C1CC[C@@H]1[C@@H]2C(=O)C[C@@]2(C)[C@H]1CC[C@]2(O)C(=O)CO			inactive	inactive	inactive	inactive	inactive	0.346% (inactive)	inactive	inactive	
COc1ccc(OC)c(C(O)CNC(=O)CN)c1 (stereo not drawn)		inactive	inactive	inactive	inactive	inactive	inactive	1.02% (inactive)	inactive	inactive	
CC1=CC2C3CC(C=C3C)C2C1 (stereo not drawn)		inactive	inactive	inactive	inactive	inactive and 27.3 µM (active)					
COc1cccc2c1C(=O)c1c(O)c3c(c(O)c1C2=O)C[C@@](O)(C(=O)CO)C[C@@H]3O[C@H]1C[C@H](N)[C@H](O)[C@H](C)O1	inactive		5.96 µM (active)	inactive	3.85 µM (active) and 11.9 µM (active)	inactive		-0.0344% (inactive) and 3.76% (inactive)	inactive	inactive	
O=C(c1ccc(OCCN2CCCCC2)cc1)c1c(-c2ccc(O)cc2)sc2cc(O)ccc12			68.7 µM (active) and inactive	inactive	61.2 µM (active) and 61.1 µM (active)		54.5 µM (active) and 61.1 µM (active) and 26.6 µM (active)				
Nc1ccc(S(=O)(=O)Nc2cnc3ccccc3n2)cc1			inactive	inactive	inactive	inactive	inactive	6.27% (inactive)	inactive	inactive	
CC(C)Oc1ccc2c(=O)c(-c3ccccc3)coc2c1			inactive	inactive	inactive	2.98 µM (active) and 1.06 µM (active)			inactive		0.316 µM (active)
Cc1c(C(N)=O)cc([N+](=O)[O-])cc1[N+](=O)[O-]			inactive	inactive	inactive	inactive	inactive	0.724% (inactive)	inactive	inactive	
S=C(NC1CCCCC1)NC1CCCCC1		inactive	inactive	inactive	inactive	26.8 µM (active) and 19.3 µM (active)					
CCCC(=O)O	inactive		inactive	inactive	inactive	inactive		-1.54% (inactive)	inactive	inactive	
c1ccc(Nc2ccccc2)cc1			inactive	inactive	inactive	61.1 µM (active) and inactive					
Nc1ncnc2nc[nH]c12		inactive	inactive	inactive	inactive	27.3 µM (active) and inactive		0.861% (inactive)	inactive	inactive	
COc1cc([C@@H]2c3cc4c(cc3[C@H](O)[C@H]3COC(=O)[C@H]23)OCO4)cc(OC)c1OC	inactive		inactive	inactive		0.0485 µM (active)				14.1 µM (active)	
CCC(C)(O)CCCC(C)C (stereo not drawn)		inactive	inactive	inactive	inactive	inactive	inactive				
CCCCCCCCCCCO		inactive	inactive	inactive	inactive	inactive	inactive				
CC(C)OC(=O)C(C)(C)Oc1ccc(C(=O)c2ccc(Cl)cc2)cc1		inactive	inactive	inactive	inactive	27.3 µM (active)					
OC(CCl)CCl			inactive	inactive	inactive	inactive					
CC(=O)O[C@]1(C(C)=O)CC[C@H]2[C@@H]3C=C(Cl)C4=CC(=O)[C@@H]5C[C@@H]5[C@]4(C)[C@H]3CC[C@@]21C		inactive	inactive	inactive	inactive	61.1 µM (active) and inactive			inactive	inactive	
NC=O			inactive	inactive	inactive	inactive	inactive				
Cc1cccc(N(C)C(=S)Oc2ccc3ccccc3c2)c1		inactive	inactive	inactive	inactive	17.2 µM (active) and 11.9 µM (active)		2.58% (inactive)	5.01 µM (active)	8.91 µM (active)	
Cc1cccc(C(=O)O)c1		14.1 µM (active)	13.5 µM (active) and inactive	inactive		9.57 µM (active) and inactive					
O=C(Nc1ccc(Cl)cc1)Nc1ccc(Cl)c(Cl)c1		7.08 µM (active) and 12.2 µM (active) and 13.3 µM (active)	inactive	inactive		7.66 µM (active)		-13.1% (inactive)	inactive	inactive	
